{
  "source": "the supplement of paper PMC12339681",
  "note": "Structures can show the parent of a compound that is named as a salt.",
  "data": [
    {"tested_on": "PBMC-derived induced microglia-like cells (piMGLC)", "assay": "synaptosome phagocytic index relative to DMSO control (fraction of DMSO); higher = more phagocytosis", "settings": "concentration: 10 uM (2 uM for compounds listed in Table S2); pretreatment time: 24 h; assay time: 3 h", "values": [
      {"smiles": "CC(=O)NCCCS(=O)(=O)O", "note": "[Acamprosate_(calcium)]", "synaptosome phagocytic index": 0.864},
      {"smiles": "COc1ncc(F)cc1CNc1ccc(Cc2c[nH]c3ncc(C)cc23)c(F)n1", "synaptosome phagocytic index": 0.951},
      {"smiles": "CN1C[C@@H]2[C@H](C1)[C@H]2CN(Cc1ccc(F)c(Cl)c1)C(=O)c1cn(C)cn1", "synaptosome phagocytic index": 0.691},
      {"smiles": "NC[C@H]1CC[C@H](C(=O)O)CC1", "note": "[Tranexamic_acid]", "synaptosome phagocytic index": 0.927},
      {"smiles": "CN1CCC(=C2c3ccccc3C=Cc3ccccc32)CC1", "note": "[Cyproheptadine_(hydrochloride)]", "synaptosome phagocytic index": 0.741},
      {"smiles": "COc1ccc(NS(=O)(=O)c2ccc(N)cc2)nn1", "note": "[Sulfamethoxypyridazine]", "synaptosome phagocytic index": 1.03},
      {"smiles": "CC(C)(Sc1cc(C(C)(C)C)c(O)c(C(C)(C)C)c1)Sc1cc(C(C)(C)C)c(O)c(C(C)(C)C)c1", "note": "[Probucol]", "synaptosome phagocytic index": 0.859},
      {"smiles": "Cc1cccc(C)c1OCC(=O)N[C@@H](Cc1ccccc1)[C@@H](O)C[C@H](Cc1ccccc1)NC(=O)[C@H](C(C)C)N1CCCNC1=O", "note": "[Lopinavir]", "synaptosome phagocytic index": 0.253},
      {"smiles": "Cc1cc(-c2nncc3c(C(C)(C)C)c(OCc4ncnn4C)nn23)no1", "synaptosome phagocytic index": 0.814},
      {"smiles": "CCOC(=O)C1=C(C)NC(C)=C(C(=O)OC)C1c1cccc(Cl)c1Cl", "note": "(stereo unspecified) [Felodipine]", "synaptosome phagocytic index": 1.04},
      {"smiles": "COC[C@@H](c1ccc(C(F)(F)F)cc1)N1CCN(C2(C)CCN(C(=O)c3c(C)ncnc3C)CC2)C[C@@H]1C", "note": "[Vicriviroc_(maleate)]", "synaptosome phagocytic index": 0.947},
      {"smiles": "C#Cc1cccc(Nc2ncnc3cc(OCCOC)c(OCCOC)cc23)c1", "note": "[Erlotinib_(Hydrochloride)]", "synaptosome phagocytic index": 0.391},
      {"smiles": "COc1cc(C(C)=O)ccc1OCCCN1CCC(c2noc3cc(F)ccc23)CC1", "note": "[Iloperidone]", "synaptosome phagocytic index": 0.853},
      {"smiles": "COc1cc2nc(C3CC3)nc(N3CCN(c4ccccc4OC)CC3)c2cc1OC", "synaptosome phagocytic index": 0.0572},
      {"smiles": "CCN(CC)CC(=O)Nc1c(C)cccc1C", "note": "[Lidocaine_(hydrochloride)]", "synaptosome phagocytic index": 0.925},
      {"smiles": "O=C(O)[C@H]1CSC(c2nc3cc4c(cc3s2)NCC4)=N1", "synaptosome phagocytic index": 0.923},
      {"smiles": "CC(C)CCN(CCC(C)C)C(=O)c1ccc2nc(-c3ccc(C#N)cc3)c(CCCN3CCCC3)n2c1", "synaptosome phagocytic index": 0.408},
      {"smiles": "CS(=O)(=O)CCNCc1ccc(-c2ccc3ncnc(Nc4ccc(OCc5cccc(F)c5)c(Cl)c4)c3c2)o1", "note": "[Lapatinib_(ditosylate)]", "synaptosome phagocytic index": 0.126},
      {"smiles": "CC(C)NCC(O)COc1ccc(CC(N)=O)cc1", "note": "(stereo unspecified) [Atenolol]", "synaptosome phagocytic index": 0.717},
      {"smiles": "Cc1nc2c([nH]1)-c1ccccc1N(C(=O)c1ccc(NC(=O)c3ccccc3-c3ccccc3)cc1)CC2", "note": "[Conivaptan_(hydrochloride)]", "synaptosome phagocytic index": 0.827},
      {"smiles": "CCc1c2c(nc3ccc(OC(=O)N4CCC(N5CCCCC5)CC4)cc13)-c1cc3c(c(=O)n1C2)COC(=O)[C@]3(O)CC", "note": "[Irinotecan_(hydrochloride_trihydrate)]", "synaptosome phagocytic index": 0.682},
      {"smiles": "CN(C)CCOC(C)(c1ccccc1)c1ccccn1", "note": "(stereo unspecified) [Doxylamine_(succinate)]", "synaptosome phagocytic index": 0.833},
      {"smiles": "COc1ncc(F)cc1CNc1ccc(Cc2c[nH]c3ncc(C)cc23)c(F)n1", "note": "[PLX5622_(hemifumarate)]", "synaptosome phagocytic index": 0.966},
      {"smiles": "CCCc1nc(C)c2c(O)nc(-c3cc(S(=O)(=O)N4CCN(CC)CC4)ccc3OCC)nn12", "note": "[Vardenafil_(hydrochloride)]", "synaptosome phagocytic index": 1.16},
      {"smiles": "C[N+](C)(C)CCOP(=O)([O-])OC[C@H](O)CO", "note": "[sn-Glycero-3-phosphocholine]", "synaptosome phagocytic index": 0.483},
      {"smiles": "COc1ccc2c(c1)c(CC(=O)O)c(C)n2C(=O)c1ccc(Cl)cc1", "note": "[Indomethacin_(sodium_hydrate)]", "synaptosome phagocytic index": 0.618},
      {"smiles": "NC(=O)c1cnccn1", "note": "[Pyrazinamide]", "synaptosome phagocytic index": 1.21},
      {"smiles": "CCc1c(C)[nH]c2c1C(=O)C(CN1CCOCC1)CC2", "note": "(stereo unspecified) [Molindone_(hydrochloride)]", "synaptosome phagocytic index": 0.64},
      {"smiles": "Cc1ccnc2c1NC(=O)c1cccnc1N2C1CC1", "note": "[Nevirapine]", "synaptosome phagocytic index": 0.84},
      {"smiles": "N[C@H]1CONC1=O", "note": "[L-Cycloserine]", "synaptosome phagocytic index": 0.883},
      {"smiles": "COc1cc2ncnc(Nc3ccc(F)c(Cl)c3)c2cc1OCCCN1CCOCC1", "note": "[Gefitinib]", "synaptosome phagocytic index": 1.24},
      {"smiles": "Cc1ncc([N+](=O)[O-])n1CCO", "note": "[Metronidazole]", "synaptosome phagocytic index": 0.51},
      {"smiles": "COc1cc2nc(N(C)CCCNC(=O)C3CCCO3)nc(N)c2cc1OC", "note": "(stereo unspecified) [Alfuzosin]", "synaptosome phagocytic index": 0.938},
      {"smiles": "COC(=O)/C=C/C(=O)OC", "note": "[Dimethyl_fumarate]", "synaptosome phagocytic index": 0.706},
      {"smiles": "CC[C@H](CO)Nc1nc(NCc2ccccc2)c2ncn(C(C)C)c2n1", "note": "[Seliciclib]", "synaptosome phagocytic index": 0.569},
      {"smiles": "COc1ccc2c3c1O[C@H]1C[C@@H](O)C=C[C@@]31CCN(C)C2", "note": "[Galanthamine]", "synaptosome phagocytic index": 0.617}
    ]}
  ]
}
